Source: PubChem BioAssay
Only some compounds are listed: those with a hit (about 4% of all), similar ones and a draw of the others.
CSC inhib – cancer stem cell viability inhibitors, primary screen, luminescence | cancer stem cell-like cells viability | inhibition, % at 7.5 µM | 300,000 compounds, 1.1% hits | AID 2717, 2010; in the data active = inhibition above about 75%; inconclusive = no clear call, values can overlap the other calls; tested in HMLE shEcad cells
PAX8 inh HTS – inhibitors of PAX8-driven TPO luciferase reporter, primary screen, RMG-I cells, single concentration; 360,000 compounds, 1.2% hits; inhibition, % at 12.6 µM; SteadyGlo, 24 h; AID 652154, 2013;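 active = mean replicate inhibition at least 60% with every replicate also reaching 60%; inconclusive = only one of the two criteria is met; inactive = mean below 60% and not all replicates reaching 60%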;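 note: luciferase light reporting Pax8 driven TPO promoter activity; plate controls were median of neutral control wells for no effect and mitoxantrone controls for full effect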
Beta apoptosis – inhibitors of cytokine-induced beta cell apoptosis, primary screen, luminescence | 300,000 compounds, 0.8% hits | INS-1E cytokine-induced death, ATP luminescence, 48 h; percent of positive-control rescue, neutral wells zero | protection from apoptosis, % (concentration not given with the values);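 active = Every replicate reaches about 75%, or at least half do and their mean reaches it too, limit read from the data; inconclusive = At least half of replicates reach the limit but their mean does not; inactive = Under half of replicates reach the limit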;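 note: 0% = cytokine-treated negative control wells and 100% = positive control rescue; higher means more ATP so stronger rescue from cytokine killing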
Mdm2 MdmX PPI – inhibitors of human Mdm2-MdmX association, primary screen, cell-based, luminescence, split luciferase, SaOS-2, uHTS. SaOS-2 split-luciferase Mdm2/MdmX complementation. 330,000 compounds, 3% hits. inhibition, % at 8 µM. Protein Mdm4 (Homo sapiens) + E3 ubiquitin-protein ligase Mdm2 (Homo sapiens), …;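 active = inhibition of at least 50% at 8 µM in the primary screen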
Shn3 inh set2 – reduction of Shn3 3'UTR firefly luciferase signal, primary screen, Schnurri-3 inhibitor project, cell-based, Clone20 osteoblasts, set 2. Clone20 osteoblast Shn3 3'UTR firefly luciferase, 24 h. inhibition, % at 12.5 µM. 360,000 compounds, 0.52% hits;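 active = mean inhibition of at least 75% with every replicate also reaching 75%; inconclusive = mean inhibition at least 75% but some replicate below; inactive = mean inhibition below 75%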;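 note: 0% = median of neutral control wells and 100% = pilot-screen positive control compound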
Gli-Sufu antag – Gli-Sufu pathway antagonists, primary screen, luciferase luminescence, Sufu-KO-LIGHT cells, uHTS; Sufu-KO-LIGHT fibroblasts, Gli luciferase reporter luminescence; inhibition, % at 5 µM; 340,000 compounds, 0.74% hits; AID 588413, 2011;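 active = inhibition above about 55%, limit read from the data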;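 note: 0% = DMSO-treated cells and 100% = wells with medium but no cells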
Gli-Sufu confirm – Gli-SUFU pathway antagonists, confirmation, single concentration, luciferase luminescence, Sufu-KO-LIGHT cells; inhibition, % at 5 µM; 2,500 compounds, 40% hits; shares compounds with Gli-Sufu antag; Gli luciferase reporter;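 active = mean inhibition at 5 µM reaching about 45%, limit read from the data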;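 note: plate controls were DMSO-treated cells for no effect and wells lacking cells for full effect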
SufuKO cytotox – cytotoxicity in Sufu-KO-LIGHT cells, confirmation, cytotoxicity control for Gli-SUFU antagonist project, cell-based, ATP luminescence, single concentration; cytotoxicity, % at 5 µM; 2,500 compounds, 32% hits; AID 651994, 2013; shares compounds with Gli-Sufu antag;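 active = mean cytotoxicity at 5 µM above about 25%, limit read from the data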;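 note: cells exposed to compound overnight for roughly 16 to 18 hours; plate controls were DMSO wells with cells for no effect and medium without cells for full effect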
Wnt3a counter – Wnt3a reporter signal inhibition, confirmation, counter-screen for Gli-SUFU antagonist project, Wnt-LIGHT cells, luminescence, single concentration; shares compounds with Gli-Sufu antag; Wnt3a-driven luciferase reporter; inhibition, % at 6.25 µM; 2,500 compounds, 20% hits; AID 651995, 2013;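 active = mean inhibition above about 25%, limit read from the data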
Starred values were filed as active, the others as inactive; ? = inconclusive; . = no result given.

SMILES	CSC inhib	PAX8 inh HTS	Beta apoptosis	Mdm2 MdmX PPI	Shn3 inh set2	Gli-Sufu antag	Gli-Sufu confirm	SufuKO cytotox	Wnt3a counter
O=c1[nH]c(=O)n(Cc2ccco2)c2c1C(C(F)(F)F)(C(F)(F)F)N=C(C1CCCCC1)N2	-20	.	7	5	20	4	.	.	.
COc1ccc(-c2ccc([C@@H]3[C@@H](CO)N4C(=O)CN(Cc5ccc(F)cc5)C[C@H]34)cc2)cc1	.	2	.	.	.	.	.	.	.
COc1ccc(CCN(C)C(=O)Cc2ccc(-c3ccccc3)cc2)cc1OC	7	32	18	14	77	60*	15	6	-44
CN(C)CCCN1C(=O)C2CCc3[nH]c4ccccc4c3C2C1=O (stereo not drawn)	-8	-1	-1	12	2	51	13	5	-7
CC(N=C1NS(=O)(=O)c2ccccc21)C(=O)OCC(=O)N(C)C1CCS(=O)(=O)C1 (stereo not drawn)	-10	11	-4	-2	-15	86*	14	-5	14
CCCC(=O)Nc1ccc2c(c1)C(=O)NC2=O	2	-5	-7	-12	-18	3	.	.	.
CN(C)C(=O)c1cccc(-c2ccc([C@H]3[C@@H](CO)N4CCCCN(S(C)(=O)=O)C[C@H]34)cc2)c1	.	-1	.	.	.	.	.	.	.
CCSc1nnc(C)n1-c1ccc(C(=O)O)cc1	1	.	2	15	0	95*	26	-2	19
Cc1cc(-c2cccnc2)c(C#N)c(SCc2cccc(F)c2)n1	-6	.	11	17	13	55	31	22	2
Cc1ccc(-c2c[n+]3c(n2-c2ccccc2)SCC3)cc1	6	15	106*	32	82	84*	83*	23	38*
O=C(Cn1nc(C(=O)O)c2ccccc2c1=O)Nc1ccccc1C(F)(F)F	-6	8	-3	-19	-12	79*	12	7	-20
COCCN(C(=O)COC(=O)C1CCC(C(C)(C)C)CC1)c1c(N)n(Cc2ccccc2)c(=O)[nH]c1=O (stereo not drawn)	-4	18	106*	26	88*	72*	81*	28*	8
O=C(C[C@@H]1CC[C@@H]2[C@H](COC[C@H](O)CN2C(=O)c2ccc(F)cc2)O1)NCc1cccc(F)c1	.	-19	.	.	.	.	.	.	.
C[C@@H]1CN([C@@H](C)CO)C(=O)Cc2cc(NC(=O)CCN3CCOCC3)ccc2O[C@@H]1CN(C)C(=O)Nc1ccc(F)cc1	.	12	.	.	.	.	.	.	.
O=C(COC(=O)c1ccc2[nH]c3c(c2c1)CCCC3)Nc1ccccc1Cl	11	-4	-1	29	-1	51	47*	7	-23
CO[C@@H]1CN(C)C(=O)c2cc(NC(=O)Nc3ccc(Cl)c(Cl)c3)ccc2OC[C@H](C)NC[C@@H]1C	.	11	.	.	.	.	.	.	.
CCOC(=O)C(C(=O)OCC)C(C)(C)/C(C)=N\Nc1ccc([N+](=O)[O-])cc1[N+](=O)[O-]	1	-25	8	28	30	55	34	29*	69*
CCOC(=O)c1c(CSc2ccccc2)n(C)c2cc(Br)c(O)c(CN(C)C)c12	9	9	-4	23	19	9	.	.	.
O=C(N=Nc1c(O)[nH]c2ccc(Br)cc12)c1ccccc1-n1cccc1	80*	.	34	44	21	57*	32	34*	-59
CCN(CC)CCN1C(=O)c2oc3ccccc3c(=O)c2C1c1ccc(C)cc1 (stereo not drawn)	-7	.	-6	7	-16	80*	22	-6	-22
CCc1ccc(N=C2NC(=O)/C(=C/c3cc(OC)c(OC)c(OC)c3)S2)cc1	44	16	4	46	4	43	.	.	.
COc1cc2c(c(OC)c1OC)-c1ccc(SC)c(=O)cc1C(NC(=O)C(F)(F)F)CC2 (stereo not drawn)	.	87*	.	.	-2	51	60*	61*	41*
Oc1ccc(NC(=S)N=Nc2c(O)[nH]c3ccccc23)cc1	12	-50	3	36	-52	-47	.	.	.
COc1ccc(CN(CCC(c2ccccc2)C2CCOC(C)(C)C2)C(C)=O)cc1 (stereo not drawn)	3	7	2	20	-5	10	.	.	.
C[C@H]1CN([C@@H](C)CO)C(=O)Cc2cc(NC(=O)Nc3ccc(C(F)(F)F)cc3)ccc2O[C@H]1CN(C)Cc1ccncc1	.	33	.	.	.	.	.	.	.
SMILES	CSC inhib	PAX8 inh HTS	Beta apoptosis	Mdm2 MdmX PPI	Shn3 inh set2	Gli-Sufu antag	Gli-Sufu confirm	SufuKO cytotox	Wnt3a counter
CCCc1cn(CC[C@H]2CC[C@@H](NC(=O)C3CCCC3)[C@@H](CO)O2)nn1	.	5	.	.	.	.	.	.	.
O=C(Nc1ccc(Cl)c(Cl)c1)N[C@H]1CC[C@H](CCn2cc(C3CCCCC3)nn2)O[C@@H]1CO	.	-12	.	.	.	.	.	.	.
O=C1CCCC(O)=C1C=NCc1ccccc1	6	-13	-11	-16	11	58*	32	4	-4
CC(C)N1CCC(N2CCN(CCCc3ccccc3)CC2CCO)CC1 (stereo not drawn)	-1	-5	-9	12	-6	60*	13	27*	-6
CC(=O)N(C)c1ccc(OCC(O)Cn2c(C)nc3ccccc32)cc1 (stereo not drawn)	-12	21	7	20	71	45	.	.	.
Cc1nn(Cc2noc(C(=O)NC3CCC(C)CC3)n2)c(C)c1Br (stereo not drawn)	15	-3	20	13	90*	51	80*	29*	1
CCn1c(=NC(=O)c2ccc(S(=O)(=O)N3CCOCC3)cc2)sc2cccc(OC)c21	33	.	88*	4	.	52	35	21	-2
c1cncc(C(c2nnnn2C2CCCCC2)N2CCN3CCCC3C2)c1 (stereo not drawn)	.	4	-1	-20	-9	52	22	7	9
COc1cccc(NC(=O)N2CC(=O)N3[C@H](CO)[C@H](c4ccc(C#CCC5CCCC5)cc4)[C@@H]3C2)c1	.	1	.	.	.	.	.	.	.
COc1ccc(NS(=O)(=O)c2ccc(OC)c(N(C)S(=O)(=O)c3ccc(Cl)cc3)c2)cc1	-6	.	101*	9	87*	74*	43	39*	-35
COc1ccccc1-c1ccc([C@H]2[C@@H](CO)N(C(=O)NC(C)C)[C@H]2C#N)cc1	.	-25	.	.	.	.	.	.	.
Cc1cc(-c2ccc(C)c(S(=O)(=O)NCCCN3CCN(c4ccccc4F)CC3)c2)on1	13	32	29	22	75	56*	39	13	0
CCC(=O)N1CCc2cc(S(=O)(=O)CCC(=O)Nc3ccc(C(C)=O)cc3)ccc21	10	-4	0	14	-26	59*	19	0	16
